# Compound activity: PubChem BioAssay, National Center for Advancing Translational Sciences (NCATS)
# In the library only some 0.49% were active in any assay of this set; here they are far more common.
# LDHA block = qHTS assay for inhibitors of human lactate dehydrogenase | purified LDHA, NADH/diaphorase-resazurin fluorescence; hits give low values | L-lactate dehydrogenase A chain (Homo sapiens), P00338 | 480,000 compounds, 0.15% hits | activity change, % (values are at about 110 or 230 µM); in the data active = activity change below about -30%; inconclusive = mostly about -25% to -30%
#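 LDH5 2 nM; NADH 0.06 mM, pyruvate 0.2 mM; 200 mM Tris pH 7.4, EDTA, Tween-20; 5 min RT. Detection: diaphorase 0.133 mg/mL + resazurin 37 µM, fluorescence ex540/em590 at 0 and 20 min; normalized to enzyme-free and DMSO wells.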
# Apoferritin bind = qHTS Assay for Identification of Novel General Anesthetics; Ferritin light chain (Equus caballus), P02791; apoferritin/1-aminoanthracene competitive binding, fluorescence; Potency, µM (titrated, usually from 77.5 µM), usual class: inhibitors; 350,000 compounds, 0.074% hits; also: nearly all actives have a fitted effect of over 20% in size
# Target sequence (P02791 2-175 limits assumed): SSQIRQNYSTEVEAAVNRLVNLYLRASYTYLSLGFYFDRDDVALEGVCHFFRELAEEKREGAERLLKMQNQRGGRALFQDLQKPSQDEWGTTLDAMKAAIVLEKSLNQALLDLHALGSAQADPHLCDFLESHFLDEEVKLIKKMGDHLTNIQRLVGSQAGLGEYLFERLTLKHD
#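 Read-out: endpoint 1-AMA fluorescence, excitation 380 nm and emission 535 nm, after compounds sit 10 min at room temperature with 10 uM horse-spleen apoferritin in 50% saturated 1-AMA/PBS. Values come from four-parameter Hill fits.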
# Epigenetic reg = Quantitative High-Throughput Screen for Regulators of Epigenetic Control; murine LDR cells, GFP reporter derepression, 30 h; Potency, µM (doses to about 53.9 µM), most hits filed as activators; 280,000 compounds, 0.2% hits; AID 1865, 2009; also: nearly all actives have a fitted effect of over 60% in size
#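 In this reporter-derepression format, murine cells bearing a silenced integrated CMV-GFP locus incubate with test compound (30 h, 37 C), then are washed and imaged; fluorescent objects of 20–120 um count as induced cells.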
# Vif-A3F inh = qHTS for Inhibitors of Vif-A3F Interactions: qHTS; HeLa A3F-eYFP + Vif (tagged APOBEC3F with the HIV-1 protein that degrades it), YFP fluorescence increase; Potency, µM (series often up to 46.1 µM); AID 602313, 2012; 390,000 compounds, 0.2% hits; also: nearly all actives have a fitted effect of over 65% in size
#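 Fluorescence increase (Ex 488/Em 500-530) after overnight compound treatment at 37 deg C flags inhibition of Vif-driven A3F-eYFP loss in stable HeLa A3F-eYFP/Vif cells seeded overnight beforehand.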
# Vif-APOBEC3G blk = qHTS for Inhibitors of Vif-A3G Interactions: qHTS; DNA dC->dU-editing enzyme APOBEC-3G (Homo sapiens), Q9HC16; HeLa A3G-eYFP + Vif (tagged APOBEC3G with the HIV-1 protein that degrades it), YFP fluorescence, overnight; Potency, µM (series often up to 46.1 µM), actives largely listed as inhibitors; 410,000 compounds, 0.076% hits; also: nearly all actives have a fitted effect of over 60% in size
# Target sequence (Q9HC16 whole entry, looked up): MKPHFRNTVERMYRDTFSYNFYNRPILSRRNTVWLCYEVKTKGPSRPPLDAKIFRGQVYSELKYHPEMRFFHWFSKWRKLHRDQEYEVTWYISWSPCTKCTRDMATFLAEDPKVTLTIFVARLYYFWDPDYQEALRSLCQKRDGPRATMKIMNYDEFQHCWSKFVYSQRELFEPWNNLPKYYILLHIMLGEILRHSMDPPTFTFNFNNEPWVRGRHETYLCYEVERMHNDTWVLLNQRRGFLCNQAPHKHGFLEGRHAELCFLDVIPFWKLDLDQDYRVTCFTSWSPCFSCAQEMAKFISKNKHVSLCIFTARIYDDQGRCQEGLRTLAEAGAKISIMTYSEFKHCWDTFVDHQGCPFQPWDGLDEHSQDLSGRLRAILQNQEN
#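 Read-out is eYFP fluorescence (Ex 488/Em 500-530) from Vif-expressing HeLa A3G-eYFP cells; more signal means A3G escaped Vif-mediated degradation. Cells plated overnight, compound pinned in, incubated overnight at 37 deg C.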
# Numbers stand for hits; - = inactive; ? = inconclusive; . = not tested or not shown; ! = not confirmed by another sample; [ ] = another dose, or the depositor's remark. Unless noted, calls follow the shape of the dose curve; as a rule, active = well fitted curve in the direction sought with a large enough effect; inconclusive = small, poorly fitted or top-dose-only effect, or another doubt; inactive = no such curve, though single readings can be large; an effect the other way counts as inactive or inconclusive.
SMILES,LDHA block,Apoferritin bind,Epigenetic reg,Vif-A3F inh,Vif-APOBEC3G blk
O=C(CSC1=NC2(CCCCC2)N=C1c1cccs1)NCc1ccccc1,-,.,.,.,.
CCOC(=O)Nc1ccc2c3c(cccc13)-c1ccccc1-2,-,.,.,3.55µM,?
COc1ccc(CN2CCN(Cc3cccc(OC)c3OC)CC2)cc1,-,.,.,.,.
O=C(Nc1nnc(-c2cccs2)o1)c1cccc(F)c1,-,.,.,?,-
O=C(CN1CCN(S(=O)(=O)c2ccccc2F)CC1)N1CCc2ccccc2C1,-47,.,.,-,-
O=C1ON=C(c2ccccc2)/C1=C/c1ccc(O)c(O)c1,-,-,.,-,-
Fc1ccc(-c2noc3ncnc(NCCc4ccccc4)c23)cc1,-,-,-,-,-
C/C(=N\OC(=O)c1c(-c2c(F)cccc2Cl)noc1C)c1nccs1,-,-,-,-,-
CC1(C(=O)Nc2cccc(C(F)(F)F)c2)Cc2ccccc2C(=O)O1 (configuration not stated),-,16µM,-,-,-
O=C(NCc1cccc(F)c1)c1cccc2c1C(=O)c1ccc(N3CCCC3)cc1S2(=O)=O,-,.,.,?,?
Cc1cccc(C)c1Oc1nc(-c2ccccc2)ncc1S(=O)(=O)c1ccccc1,-,-,-,-,-
CC(NCC(=O)Nc1ccccc1C(=O)NC1CC1)c1ccc(S(N)(=O)=O)cc1 (configuration not stated),-33,.,.,-,-
COC(=O)c1cc(NC(=O)c2ccccc2)c(=O)oc1/C=C/Nc1ccc(Oc2ccccc2)cc1,-,-,?,8.91µM,?
C/C(=N\Nc1ncc(Cl)cc1Cl)c1ccccn1,-,-,0.631µM,?,-
COc1cc(-c2nc3ccccn3c2NCc2ccccc2)ccc1SC1CCCCC1,-,.,.,-,-
O=C(O)c1cnc(-c2ccccc2)nc1Sc1ccc(Cl)cc1,-,-,-,-,-
Brc1cccc[n+]1CCC[n+]1ccccc1Br,-65,.,.,.,-
COc1ccc2o/c(=N/NC(=O)c3cccs3)c(C(N)=O)cc2c1,-,-,18µM,?,11µM
CCc1ccc(S(=O)(=O)c2cnc(SCC(=O)Nc3ccc(OC)cc3OC)[nH]c2=O)cc1,-,?,-,-,-
C[C@H](NC(=O)c1[nH]cnc1C(=O)Nc1ccc(Cl)cc1)C(=O)OC(C)(C)C,-,-,-,-,-
COc1ccc2c(n1)Sc1nc3ccccc3nc1N2,-,-,6.3µM,?,?
CCN1CCN(CCOc2ccc(Cl)cc2)CC1,-34,-,-,-,-
O=C(CSc1nn(-c2ccccc2)c(=S)s1)Nc1ncccn1,-,-,-,-,-
COc1ccc(CCC(=O)NC2=NCCS2)cc1OC,-,-,-,.,-
O=C(NC(c1ccccc1)c1ccccc1)c1cccs1,-,.,.,.,.
SMILES,LDHA block,Apoferritin bind,Epigenetic reg,Vif-A3F inh,Vif-APOBEC3G blk
COc1cc2c3nnc(-c4ccc(F)cc4)c-3cn(Cc3ccc(C)cc3)c2cc1OC,-,-,6.3µM,-,?
COC1=C(Br)C(=O)c2ncccc2C1=O,-,.,.,11µM,-
Cc1c(Cc2ccccc2)sc(/N=C/c2ccc3ccccc3c2)c1C(N)=O,-,-,-,-,?
O=[N+]([O-])c1ccc(Nc2ccccc2O)c2nonc12,-,18µM,.,?,-
O=C(NCc1cccc(F)c1)c1cccc2c1C(=O)c1ccc(N3CCC(Cc4ccccc4)CC3)cc1S2(=O)=O,-,.,.,31.6µM,11.2µM
Cc1nnc(SCC(=O)Nc2ccc(S(N)(=O)=O)cc2)n(N)c1=O,-39,.,.,-,-
O=S(=O)(Nc1nc2ccccc2nc1Nc1ccc2c(c1)OCCO2)c1cccs1,-,-,-,11µM,-
OC(c1cccc(Cl)c1)c1nc(-c2cc3ccccc3o2)cs1 (configuration not stated),-,.,.,.,-
COc1cc(N2CCCC2)c(OC)cc1/C=C(/C#N)c1ccc(F)cc1,-,-,14µM,10µM,10µM
N#CC1=C(S)N(c2ccccc2)C(c2ccc(-c3cccc(Cl)c3)o2)NC1=O (configuration not stated),-,-,-,7.1µM,-
Cc1cc(NC(=O)C(C)(C)C)cc(-c2nc3cc(Cl)ccc3o2)c1O,-,.,.,.,.
O=C1/C(=C/c2ccc(Br)cc2)Oc2cc(O)ccc21,-,-,.,-,-
CCOC(=O)N1C2CCC(C2)N1C(=O)OCC,-,.,.,-,-
N#CCCN(C(=O)Cn1nc(C(=O)O)c2ccccc2c1=O)c1ccccc1,-32!,-,.,-,-
CC1CCCC(C)N1C(=O)Cc1ccccc1 (configuration not stated),-,13µM,-,-,-
CCN1CCN(C(=S)Nc2cccc(C(F)(F)F)c2)CC1,-,-,-,-,-
Cc1[nH]c2ccccc2c1/C=N/NC(=O)c1ccccc1,-,-,.,-,-
CC(CCC(C)C(C)(C)C)[C@@H]1CC[C@H]2C3C[C@H](OS(O)(=S)=S)[C@H]4C[C@H](OS(O)(=S)=S)[C@@H](OS(O)(=S)=S)C[C@]4(C)[C@H]3CC[C@]12C (some centres not stated) (tested in a mixture with another compound),-94,.,.,-,-
CCN(CC)S(=O)(=O)c1ccc(N2CCCCC2)c(NC(=O)/C(C#N)=C/c2ccc(OC)cc2)c1,-,-,-,-,-
COc1ccc(/C=C2\C(=O)ON=C2c2ccccc2)cc1,-31.8,-,.,-,-
CCOC(=O)NC(=O)CN1C(=O)NC2(CCc3ccccc32)C1=O (configuration not stated),-,-,.,-,-
CCOC(=O)c1ccc(NC(=S)Nc2cccc(N)n2)cc1,-,-,-,-,-
NC(=O)C1CCN(C2=C(NS(=O)(=O)c3ccc(Br)cc3)C(=O)c3ccccc3C2=O)CC1,-,?,.,-,-
O=C(NCc1ccco1)c1cccc2c1C(=O)c1ccc(N3CCC(Cc4ccccc4)CC3)cc1S2(=O)=O,-,.,.,10µM,?
COc1cc(/C=C2\SC(N)=NC2=O)cc(Br)c1O,-,-,.,?,11µM
CCCn1c(CN(C)Cc2ccccc2)nc2c1c(=O)n(C)c(=O)n2C,-,-,-,-,-
NC(=O)C1CCN(c2nc3ccccc3nc2NS(=O)(=O)c2ccc(Br)cc2)CC1,-,.,.,25µM,-
O=c1cc(-c2ccccc2)oc2c1CCCC2,-,.,.,.,-
CCn1cc(S(=O)(=O)NCCc2ccccc2OC)cn1,-,-,.,-,-
O=C(Cc1c[nH]c2ccccc12)N1CCN(S(=O)(=O)c2cc(F)ccc2F)CC1,-37,.,.,.,.
